Results reported in PubChem BioAssay (Tox21).
Unmarked numbers belong to inactive results. Results filed as inconclusive are left out. Where a call stands in place of a potency, no number is given. Calls of active or inactive are those of the source. Unless noted, the call rests on the fitted dose curve; in most records, active means well fitted curve in the direction sought with a large enough effect in the repeat runs; inconclusive means weak or mixed curves; inactive means no such curve, though single readings can be large; an effect the other way counts as inactive or inconclusive.

How the values were obtained:
[1] = qHTS assay for small molecule agonists of the p53 signaling pathway (AID 651631; calls by dose curve; further: nearly all actives have a fitted effect of over 15% in size)
Outline: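 Beta-lactamase reporter activity under p53 response elements was quantified in HCT-116 cells by FRET fluorescence, following 16 h incubation with test compounds at 37 °C and 2 h substrate development at room temperature.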

[2] = qHTS assay for small molecules that induce genotoxicity in human embryonic kidney cells expressing luciferase-tagged ATAD5 (AID 651632); further: nearly all actives have a fitted effect of over 15% in size
Outline: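 Luminescent reporter readout, HEK293T ATAD5-luc line: 16 hr drug exposure (37C, 5% CO2) followed by Amplite, 30 min RT.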

[3] = qHTS assay for small molecule agonists of the p53 signaling pathway - cell viability (AID 651633; calls by dose curve;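 further: p53RE-bla HCT reporter cells with a stable beta-lactamase p53 reporter; series mostly up to about 83 µM; nearly all actives have a fitted effect of over 30% in size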)
Outline: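 p53RE-bla cells were treated with compound for 16 hours at 37 C. Cytotoxicity was then measured as CellTiter-Glo luminescence after 30 min at room temperature.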

[4] = qHTS assay for small molecules that induce genotoxicity in human embryonic kidney cells expressing luciferase-tagged ATAD5 - cell viability (AID 651634; calls by dose curve; further: nearly all actives have a fitted effect of over 25% in size)
Outline: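 Viability read: CellTiter-Fluor fluorescence, 30 min at 37C. Cells: HEK293T, luciferase-tagged ATAD5. Exposure: 15.5 hr, 37C, 5% CO2, compound or DMSO vehicle.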

[5] = qHTS assay for small molecule disruptors of the mitochondrial membrane potential - cell viability (AID 720634; calls by dose curve;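 further: human HepG2 liver cancer cells; series mostly up to about 83 µM; nearly all actives have a fitted effect of over 20% in size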)
Outline: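 HepG2, 1 hr compound, 37 C. ATP luminescence via CellTiter-Glo, 30 min RT, same well as m-MPI.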

[6] = qHTS assay for small molecule disruptors of the mitochondrial membrane potential (AID 720635); further: potency means the concentration at half of the fitted maximal effect
Outline: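 HepG2 cells exposed to compound 1 hr at 37C, then Mito-MPS dye 30 min. Ratio read of aggregate (540/590 nm) versus monomer (490/535 nm) fluorescence.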

[7] = qHTS assay to test for compound auto fluorescence at 590 nm (red) in HepG2 cells (AID 720674)
Outline: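 Fluorescence at 590 nm emission following 540 nm excitation was recorded from HepG2 wells one hour after compound transfer, with DMSO-only wells as vehicle and Rose Bengal sodium equivalency as the scale.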

[8] = qHTS assay to test for compound auto fluorescence at 535 nm (green) in HepG2 cells (AID 720675)
[9] = qHTS assay to test for compound auto fluorescence at 460 nm (blue) in HEK293 cells (AID 720678)
Outline: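 HEK293 cells (2,000/well, medium with 10% dialyzed FBS) attached 4-5 hr, then exposed to compound overnight at 37C, 5% CO2. Blue fluorescence read at 405/460 nm, with triamterene as reference fluorophore.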

[10] = qHTS assay to test for compound auto fluorescence at 590 nm (red) in HEK293 cells (AID 720679)
Outline: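 HEK293 cells (2,000/well, 10% dialyzed FBS) attached 4-5 hr, then dosed with compound or DMSO and incubated overnight at 37C, 5% CO2. Red fluorescence read at 540/590 nm, Rose Bengal sodium as reference fluorophore.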

[11] = qHTS assay to test for compound auto fluorescence at 535 nm (green) in HEK293 cells (AID 720680)
[12] = qHTS assay to test for compound auto fluorescence at 535 nm (green) in HEK293 cell free culture (AID 720682)
Outline: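 Each library compound, or DMSO control, is added by pintool to medium alone, comprising DMEM and 10% FBS. Emission at 535 nm following 485 nm excitation is quantified against fluorescein.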

[13] = qHTS assay to test for compound auto fluorescence at 590 nm (red) in HEK293 cell free culture (AID 720683)
Outline: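 Cell-free wells of DMEM with 10% FBS received compound, and intrinsic fluorescence was read at excitation/emission 540/590 nm. Values expressed as equivalence to Rose Bengal sodium.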

[14] = qHTS assay to test for compound auto fluorescence at 590 nm (red) in HepG2 cell free culture (AID 720684)
Outline: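 Compound was pinned into wells holding MEM with 10% FBS and no cells, and red fluorescence was read at Ex/Em 540/590 nm. Signal is expressed as auto fluorescence equivalency relative to Rose Bengal sodium.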

[15] = qHTS assay to test for compound auto fluorescence at 460 nm (blue) in HepG2 cell free culture (AID 720685)
Outline: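 Compound (23 nL) or DMSO pinned into cell-free MEM with 10% FBS; blue fluorescence read at 405/460 nm excitation/emission, expressed as auto-fluorescence equivalency to triamterene.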

[16] = qHTS assay to test for compound auto fluorescence at 535 nm (green) in HepG2 cell free culture (AID 720686)
[17] = qHTS assay to test for compound auto fluorescence at 460 nm (blue) in HEK293 cell free culture (AID 720681)
Outline: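 Compounds were added to cell-free DMEM with 10% FBS and fluorescence read directly. The blue channel used 405 nm excitation and 460 nm emission, with triamterene as the reference fluorophore.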

[18] = qHTS assay to test for compound auto fluorescence at 460 nm (blue) in HepG2 cells (AID 720687)
Outline: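 HepG2 cells in MEM with 10% FBS, attached overnight at 37 C, were exposed to compound or DMSO for 1 hr at 37 C, 5% CO2. Blue fluorescence was read at 405/460 nm, with triamterene as reference fluorophore.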

[19] = target: Glucocorticoid receptor (Homo sapiens) (UniProt P04150); assay: qHTS assay to identify small molecule agonists of the glucocorticoid receptor (GR) signaling pathway (AID 720691; active means well fitted activation curve with a large enough effect in the signal ratio in the repeat runs, not every such curve was filed as active; the % refers to the signal ratio)
Outline: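 qHTS in GR-bla HeLa cells: 4 h settling at 37 C/5% CO2, 18 h compound incubation at 37 C, 2 h LiveBLAzer B/G FRET substrate at room temperature, fluorescence intensity measured.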

[20] = target: Glucocorticoid receptor (Homo sapiens) (UniProt P04150); assay: qHTS assay to identify small molecule antagonists of the glucocorticoid receptor (GR) signaling pathway (AID 720692; active means well fitted inhibition curve with a large enough effect in the signal ratio in the repeat runs, not every such curve was filed as active; the % refers to the signal ratio)
Outline: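 Inhibition of glucocorticoid signalling is measured in HeLa cells with a GRE-controlled beta-lactamase reporter; cells are co-treated with compound and 5 nM dexamethasone (final) for 18 h before FRET substrate readout.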

Chain of Glucocorticoid receptor (Homo sapiens) (P04150 whole entry, looked up): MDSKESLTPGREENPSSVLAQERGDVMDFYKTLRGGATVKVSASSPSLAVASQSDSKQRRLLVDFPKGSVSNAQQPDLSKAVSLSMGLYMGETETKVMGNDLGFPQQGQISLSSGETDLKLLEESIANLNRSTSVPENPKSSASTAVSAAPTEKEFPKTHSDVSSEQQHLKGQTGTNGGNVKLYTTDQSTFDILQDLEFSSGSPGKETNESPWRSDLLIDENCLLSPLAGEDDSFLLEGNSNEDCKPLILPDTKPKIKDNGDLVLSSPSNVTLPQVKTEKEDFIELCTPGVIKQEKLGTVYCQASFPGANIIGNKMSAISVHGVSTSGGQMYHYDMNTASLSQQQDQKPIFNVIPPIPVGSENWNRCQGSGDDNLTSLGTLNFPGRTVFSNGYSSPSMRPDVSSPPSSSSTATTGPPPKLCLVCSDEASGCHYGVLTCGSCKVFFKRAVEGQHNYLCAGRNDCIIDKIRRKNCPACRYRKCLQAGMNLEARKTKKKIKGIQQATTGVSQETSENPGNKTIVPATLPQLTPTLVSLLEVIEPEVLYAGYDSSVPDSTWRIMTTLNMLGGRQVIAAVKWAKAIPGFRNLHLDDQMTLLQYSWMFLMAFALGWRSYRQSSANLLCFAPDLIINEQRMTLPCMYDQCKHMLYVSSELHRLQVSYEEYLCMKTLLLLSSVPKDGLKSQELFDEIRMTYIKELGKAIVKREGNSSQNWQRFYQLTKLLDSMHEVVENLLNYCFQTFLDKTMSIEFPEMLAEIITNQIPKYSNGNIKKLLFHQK

## O=[N+]([O-])O[C@H]1CO[C@H]2[C@@H]1OC[C@H]2O[N+](=O)[O-]
[1]
  Potency: inactive
[2]
  Potency: inactive
[3]
  Potency: inactive
[4]
  Potency: inactive
[5]
  Potency: inactive
[6]
  Potency: inactive
[7]
  outcome: inactive
[8]
  outcome: inactive
[9]
  outcome: inactive
[10]
  outcome: inactive
[11]
  outcome: inactive
[12]
  outcome: inactive
[13]
  outcome: inactive
[14]
  outcome: inactive
[15]
  outcome: inactive
[16]
  outcome: inactive

## CN(C)N
[1]
  Potency: inactive
[2]
  Potency: inactive
[3]
  Potency: inactive
[4]
  Potency: inactive
[5]
  Potency: inactive
[6]
  Potency: inactive
[7]
  outcome: inactive
[8]
  outcome: inactive
[10]
  outcome: inactive
[17]
  outcome: inactive
[12]
  outcome: inactive
[13]
  outcome: inactive
[14]
  outcome: inactive
[15]
  outcome: inactive
[16]
  outcome: inactive
[18]
  outcome: inactive
[19]
  Potency: inactive
[20]
  Potency: inactive

## C[N+](C)(C)CCOC(=O)C(O)(c1ccccc1)c1ccccc1
[1]
  Potency: inactive
[2]
  Potency: inactive
[3]
  Potency: inactive
[4]
  Potency: inactive
[5]
  Potency: inactive
[6]
  Potency: inactive
[7]
  outcome: inactive
[8]
  outcome: inactive
[10]
  outcome: inactive
[11]
  outcome: inactive
[17]
  outcome: inactive
[12]
  outcome: inactive
[13]
  outcome: inactive
[14]
  outcome: inactive
[15]
  outcome: inactive
[16]
  outcome: inactive
[18]
  outcome: inactive

## Cc1cnc(C2=NC(C)(C(C)C)C(=O)N2)c(C(=O)O)c1 (stereo not given)
[1]
  Potency: inactive
[2]
  Potency: inactive
[3]
  Potency: inactive
[4]
  Potency: inactive
[5]
  Potency: inactive
[7]
  outcome: inactive
[8]
  outcome: inactive
[9]
  outcome: inactive
[10]
  outcome: inactive
[11]
  outcome: inactive
[17]
  outcome: inactive
[12]
  outcome: inactive
[13]
  outcome: inactive
[14]
  outcome: inactive
[15]
  outcome: inactive
[16]
  outcome: inactive
[18]
  outcome: inactive
[19]
  Potency: inactive
[20]
  Potency: inactive

## CC(Cc1ccccc1)NCc1ccccc1Cl (stereo not given)
[1]
  Potency: inactive
[2]
  Potency: inactive
[3]
  Potency: inactive
[4]
  Potency: inactive
[5]
  Potency: inactive
[7]
  outcome: inactive
[8]
  outcome: inactive
[9]
  outcome: inactive
[10]
  outcome: inactive
[11]
  outcome: inactive
[17]
  outcome: inactive
[12]
  outcome: inactive
[13]
  outcome: inactive
[14]
  outcome: inactive
[15]
  outcome: inactive
[16]
  outcome: inactive
[18]
  outcome: inactive
[19]
  Potency: inactive
[20]
  Potency: inactive

## C[N+]1(CCF)[C@@H]2CC[C@H]1CC(OC(=O)C(O)(c1ccccc1)c1ccccc1)C2 (stereo not given in full)
[1]
  Potency: inactive
[2]
  Potency: inactive
[3]
  Potency: inactive
[4]
  Potency: inactive
[5]
  Potency: inactive
[7]
  outcome: inactive
[8]
  outcome: inactive
[9]
  outcome: inactive
[10]
  outcome: inactive
[11]
  outcome: inactive
[17]
  outcome: inactive
[12]
  outcome: inactive
[13]
  outcome: inactive
[14]
  outcome: inactive
[15]
  outcome: inactive
[16]
  outcome: inactive
[18]
  outcome: inactive
[19]
  Potency: inactive
[20]
  Potency: inactive

## CN1CC[C@]23c4c5ccc(O)c4O[C@H]2[C@@H](O)CC[C@H]3[C@H]1C5
[1]
  Potency: inactive
[2]
  Potency: inactive
[3]
  Potency: inactive
[4]
  Potency: inactive
[5]
  Potency: inactive
[6]
  Potency: inactive
[7]
  outcome: inactive
[8]
  outcome: inactive
[9]
  outcome: inactive
[10]
  outcome: inactive
[12]
  outcome: inactive
[13]
  outcome: inactive
[14]
  outcome: inactive
[15]
  outcome: inactive
[16]
  outcome: inactive
[18]
  outcome: inactive
[20]
  Potency: inactive

## COc1cc(CC(C)N)c(OC)cc1Br (stereo not given)
[1]
  Potency: inactive
[2]
  Potency: inactive
[3]
  Potency: inactive
[4]
  Potency: inactive
[5]
  Potency: inactive
[7]
  outcome: inactive
[8]
  outcome: inactive
[9]
  outcome: inactive
[10]
  outcome: inactive
[11]
  outcome: inactive
[17]
  outcome: inactive
[12]
  outcome: inactive
[13]
  outcome: inactive
[14]
  outcome: inactive
[15]
  outcome: inactive
[16]
  outcome: inactive
[18]
  outcome: inactive

## CCOC(=O)C1OC1(C)c1ccccc1 (stereo not given)
[1]
  Potency: inactive
[2]
  Potency: inactive
[3]
  Potency: inactive
[4]
  Potency: inactive
[5]
  Potency: inactive
[6]
  Potency: inactive
[7]
  outcome: inactive
[8]
  outcome: inactive
[10]
  outcome: inactive
[11]
  outcome: inactive
[12]
  outcome: inactive
[13]
  outcome: inactive
[14]
  outcome: inactive
[15]
  outcome: inactive
[16]
  outcome: inactive
[18]
  outcome: inactive
[19]
  Potency: inactive
[20]
  Potency: inactive

## CCOc1cccc(C2(N3CCN(c4ccccc4)CC3)CCC(C)CC2)c1 (stereo not given)
[1]
  Potency: inactive
[2]
  Potency: inactive
[3]
  Potency: inactive
[4]
  Potency: inactive
[5]
  Potency: inactive
[6]
  Potency: inactive
[7]
  outcome: inactive
[8]
  outcome: inactive
[9]
  outcome: inactive
[10]
  outcome: inactive
[11]
  outcome: inactive
[12]
  outcome: inactive
[13]
  outcome: inactive
[14]
  outcome: inactive
[15]
  outcome: inactive
[16]
  outcome: inactive
[19]
  Potency: inactive
[20]
  Potency: inactive

## COC1CC(=C(c2cccs2)c2cccs2)C[N+](C)(C)C1 (stereo not given)
[1]
  Potency: inactive
[2]
  Potency: inactive
[3]
  Potency: inactive
[4]
  Potency: inactive
[5]
  Potency: inactive
[7]
  outcome: inactive
[8]
  outcome: inactive
[9]
  outcome: inactive
[10]
  outcome: inactive
[11]
  outcome: inactive
[17]
  outcome: inactive
[12]
  outcome: inactive
[13]
  outcome: inactive
[14]
  outcome: inactive
[15]
  outcome: inactive
[16]
  outcome: inactive
[18]
  outcome: inactive
[19]
  Potency: inactive
[20]
  Potency: inactive

## CC[N+]1(C)CCCC(OC(=O)C(O)(c2ccccc2)c2ccccc2)C1 (stereo not given)
[1]
  Potency: inactive
[2]
  Potency: inactive
[3]
  Potency: inactive
[4]
  Potency: inactive
[5]
  Potency: inactive
[6]
  Potency: inactive
[7]
  outcome: inactive
[8]
  outcome: inactive
[9]
  outcome: inactive
[10]
  outcome: inactive
[12]
  outcome: inactive
[13]
  outcome: inactive
[14]
  outcome: inactive
[15]
  outcome: inactive
[16]
  outcome: inactive
[18]
  outcome: inactive
[19]
  Potency: inactive
[20]
  Potency: inactive

## N#CC(C#N)=Cc1ccc(O)c(O)c1
[1]
  Potency: inactive
[2]
  Potency: inactive
[3]
  Potency: inactive
[4]
  Potency: inactive
[5]
  Potency: inactive
[6]
  Potency: 11.9 µM (active)
[7]
  outcome: inactive
[8]
  outcome: inactive
[9]
  outcome: inactive
[10]
  outcome: inactive
[11]
  outcome: inactive
[17]
  outcome: inactive
[12]
  outcome: inactive
[13]
  outcome: inactive
[14]
  outcome: inactive
[15]
  outcome: inactive
[16]
  outcome: inactive
[18]
  outcome: inactive

## CCCC1CCCCN1 (stereo not given)
[1]
  Potency: inactive
[2]
  Potency: inactive
[3]
  Potency: inactive
[4]
  Potency: inactive
[5]
  Potency: inactive
[7]
  outcome: inactive
[8]
  outcome: inactive
[9]
  outcome: inactive
[10]
  outcome: inactive
[11]
  outcome: inactive
[17]
  outcome: inactive
[12]
  outcome: inactive
[13]
  outcome: inactive
[14]
  outcome: inactive
[15]
  outcome: inactive
[16]
  outcome: inactive
[18]
  outcome: inactive
